# From PubChem BioAssay (NCATS)
# Records with an inconclusive call do not appear. A number with no mark means an inactive call. Activity calls are given as the source filed them. Calls follow the shape of the dose curve; as a rule, active = well fitted inhibition curve with a large enough effect; inconclusive = small, poorly fitted or top-dose-only effect; inactive = flat fitted curve, though single readings scatter. Where a SMILES comes first, the peptide text is derived from it. [ ]: non-standard residue; d: D form. The star is where a group is joined. Dolaproine = CO[C@@H]([C@@H]1CCCN1)[C@@H](C)C(=O)O; Dil = CC[C@H](C)[C@H](NC)[C@@H](CC(=O)O)OC; Doe = c1ccc(C[C@H](N*)c2nccs2)cc1; Aib = CC(C)(N)C(=O)O
# Tested on: KB-3-1
# Assay: Cytotoxic Profiling of Annotated Libraries Using Quantitative High-Throughput Screening (AID 1296008); also: nearly all actives have a fitted effect of over 60% in size
# Settings: Five cell lines viability, CellTiter-Glo ATP luminescence, 48-72 h; max response: stronger effect = lower value
# Source text: Cell-based phenotypic screening is a commonly used approach to discover biological pathways, novel drug targets, chemical probes and high-quality hit-to-lead molecules. Many hits identified from high-throughput screening campaign are ruled out through a series of follow-up potency, selectivity/specificity, and cytotoxicity assays. Prioritization of molecules with little or no cytotoxicity for a more in-depth downstream evaluation influence the future direction of projects, so cytotoxicity profiling of the screening libraries at early stage is essential for increasing the likelihood of candidate success. […] For the annotated library, we also examined the primary targets and mechanistic pathways regularly associated with cell death. To our knowledge, this is the first study to use high-throughput screening to profile large libraries for cytotoxicity assessment in both normal and cancer cell lines. In summary, the results generated here constitutes a valuable resource for the scientific community and provides insight on identifying cytotoxic compounds with particular mechanisms of action, and prioritizing compounds with suitable cytotoxicity profile for further evaluation.
# A pintool (Kalypsys) was used to transfer 23 nL of compound solution to the 1536-well assay plates. After 48 or 72 hr incubation at 37 degree Celsius, 5% CO2 and 95% humidity, 2.5 uL of CellTiter-Glo (Promega) was dispensed into each well using a dispenser (Aspect Automation, St. Paul, MN) with solenoid valves (Lee Valves, Westbrook CT). Plates were left at room temperature for 10 min before imaging the ATP-coupled luminescence using a ViewLux microplate imager (PerkinElmer, Waltham, MA).
# % is scaled to controls: 0 for no effect and ±100 for the full control effect; potency is read from the fitted curve at half-maximal effect.
SMILES,Potency,outcome,max response [%]
CC(=O)O[C@H]1C[C@]2(O)[C@@H]3CC[C@@H]4C[C@@H](O)CC[C@]4(C)[C@H]3CC[C@]2(C)[C@H]1c1ccc(=O)oc1,58 nM (active),–,–
COC1CC(O[C@H]2CC[C@]3(C)C4CC[C@]5(C)[C@@H](C6=CC(=O)OC6)[C@@H](OC(C)=O)C[C@]5(O)C4CC[C@@H]3C2)OC(C)C1O[C@@H]1O[C@H](CO)[C@@H](O)[C@H](O)[C@H]1O (stereo not given in full),862 nM (active),–,–
CC(=O)O[C@H]1CN2CCC1CC2,–,inactive,–
CC[C@H](C)[C@@H]([C@@H](CC(=O)N1CCC[C@H]1[C@H](OC)[C@@H](C)C(=O)N[C@@H](Cc1ccccc1)c1nccs1)OC)N(C)C(=O)[C@@H](NC(=O)C(C)(C)N)C(C)C (H-[Aib]V[Dil][Dolaproine]-Doe),1 nM (active),–,–
CC1=CC(=O)[C@@H](O)[C@]2(C)C3[C@@H](O)[C@@H]4OC(=O)[C@@H]([C@H]4C)[C@]3(C)C(=O)C[C@@H]12 (stereo not given in full),4530 nM (active),–,–
Cc1cccc(NC(=O)c2ccc(C(F)(F)F)cc2C(=O)O)n1,–,inactive,–
C[C@]12CCC(=O)C[C@@H]1CC[C@@H]1[C@@H]2CC[C@@]2(C)[C@H]1CC[C@]2(C)O,–,–,-6.75
C=CCN1CCC2(C)c3cc(O)ccc3C[C@H]1[C@H]2C,–,–,1.41
CC1=CC(=O)[C@@H](O)[C@@]2(C)C1C[C@H]1OC(=O)[C@H](O)[C@@]3(O)[C@@H](C)[C@@H](O)[C@H](O)C2[C@@]13C (stereo not given in full),6400 nM (active),–,–
C[C@@H]1[C@H](O)[C@@H](C)/C=C/C=C/CC/C=C/C=C/C=C/C=C/[C@H](O[C@H]2O[C@@H](C)[C@H](O)[C@@H](N)[C@H]2O)C[C@@H]2O[C@](O)(C[C@@H](O)[C@H](O)CC[C@@H](O)C[C@@H](O)C[C@@H](O)CC(=O)O[C@H]1C)C[C@H](O)[C@H]2C(=O)O,–,inactive,–
CCOP(=S)(OCC)SCSc1ccc(Cl)cc1,–,–,-9.26
Cc1c(Cl)c(OCC(=O)N2CCN(C)CC2)nc2sc(C(=O)NC3CC3)c(N)c12,–,inactive,–
C[C@@H](N)C(=O)c1ccccc1,–,–,2.24
CN1CC[C@@]23CCCC[C@@H]2[C@@H]1Cc1ccc(O)cc13,–,–,-20.8
CCC(C)(O)C1(C(=O)O)COC(=O)C1 (stereo not given),–,inactive,–
COC(=O)[C@H]1[C@@H](OC(=O)c2ccccc2)C[C@@H]2CC[C@H]1N2C,–,–,1.68
C[C@@H]1C[C@@H](O)[C@]2(O)O[C@@H]3C[C@@]4(C=O)C(CC[C@@H]5C4CC[C@]4(C)[C@@](O)(C6=CC(=O)OC6)CC[C@]54O)C[C@H]3OC2O1 (stereo not given in full),2240 nM (active),–,–
CC1=C[C@H]2O[C@@H]3[C@H](O)[C@@H](O)[C@](C)([C@@]2(CO)C[C@@H]1O)[C@]31CO1,1460 nM (active),–,–
CO[C@H]1C[C@H](O[C@H]2CC[C@]3(C=O)[C@H]4CC[C@]5(C)[C@@H](C6=CC(=O)OC6)CC[C@]5(O)[C@@H]4CC[C@]3(O)C2)O[C@H](C)[C@H]1O,126 nM (active),–,–
CN(C)[C@@H]1C(=O)C(C(N)=O)=C(O)[C@@]2(O)C(=O)C3=C(O)c4c(O)ccc(Cl)c4[C@@](C)(O)C3C[C@@H]12 (stereo not given in full),–,–,-13.4

SMILES,Potency,outcome,max response [%]
CN1CCCCC1Cn1cc(C(=O)c2cc([N+](=O)[O-])ccc2I)c2ccccc21 (stereo not given),–,–,6.42
CCC1(O)CCC2C3CCC4=CC(=O)CCC4C3CCC21CC (stereo not given),–,–,-10.9
NC(=O)c1ncn2c1CN=C(c1ccccc1Br)c1cc(F)ccc1-2,–,–,5.47
C#CC1(O)CCC2C3CCC4=CC(=O)CCC4=C3C=CC21C (stereo not given),6510 nM (active),–,–
COc1cc2c(c(OC)c1OC)-c1ccc(SC)c(=O)cc1[C@@H](NC(C)=O)CC2,5.8 nM (active),–,–
C[C@H]1CC[C@@H]2[C@@H](C)[C@H]3[C@H](C[C@H]4[C@@H]5CC=C6CC(O[C@@H]7O[C@H](CO)[C@@H](O)[C@H](O[C@@H]8O[C@H](CO)[C@@H](O)[C@H](O)[C@H]8O)[C@@H]7O[C@@H]7O[C@@H](C)[C@H](O)[C@@H](O)[C@H]7O)CC[C@]6(C)[C@H]5CC[C@]34C)N2C1 (stereo not given in full),–,–,2.33
CC(=O)O[C@H]1C[C@@H](C)O[C@H]2O[C@@H]3CC4CC[C@@H]5C(CC[C@]6(C)[C@@H](C7=CC(=O)OC7)CC[C@]56O)[C@@]4(C=O)C[C@H]3O[C@]21O (stereo not given in full),68.5 nM (active),–,–
CCCCn1cc(C(=O)c2cccc3ccccc23)c2ccccc21,–,–,-16.1
CCCN(CCC)[C@@H]1CCc2ccc3[nH]c(C#N)cc3c2C1,–,inactive,–
N#Cc1ccc([C@H]2CCCC[C@H]2O)cc1C(F)(F)F,–,–,-5.63
COc1ccsc1CNCC[C@@]1(c2ccccn2)CCOC2(CCCC2)C1,–,–,9.07
CCC1CC2CN3CCc4c([nH]c5ccccc45)C(C(=O)OC)(C2)C13 (stereo not given),–,inactive,–
CCOC(=O)c1ccc(-c2ccc(OC(=O)N(C)Cc3cccc(-c4ccncc4)c3)cc2)cc1,–,–,1.19
CC[C@H](C)[C@H](NC(=O)[C@H]1CCCCN1C)C(=O)N(COC(=O)CC(C)C)[C@H](C[C@@H](OC(C)=O)c1nc(C(=O)N[C@@H](Cc2ccc(O)cc2)C[C@H](C)C(=O)O)cs1)C(C)C,0.8 nM (active),–,–
Cc1ccccc1C1=CCN(C)CC1,–,–,6.53
CCC1CN2CCC3(C(=O)Nc4cccc(O)c43)C2CC1/C(=C/OC)C(=O)OC (stereo not given),–,–,-16.6
C[C@H](CCC(=O)O)C[C@H](C)C[C@H](C)C(=O)/C=C(\O)[C@H](C)C[C@H](C)C/C=C/[C@@H](C)[C@@H](O)[C@@H](C)[C@@H](O)C[C@@H]1CC[C@@](C)([C@H]2CC[C@@](C)([C@@H](C)O)O2)O1,8930 nM (active),–,–
CC1=CC2/C=C(\C)CCC(O)C(O)/C=C/C(=O)OC23C(=O)NC(CC(C)C)C3C1C (stereo not given),–,–,9.99
C[C@H]1O[C@@H](O[C@H]2CC[C@]3(CO)C4CC[C@]5(C)[C@@H](C6=CC(=O)OC6)CC[C@]5(O)[C@@H]4CC[C@H]3C2)[C@H](O)[C@H](O)[C@@H]1O[C@@H]1O[C@H](CO)[C@@H](O)[C@H](O)[C@H]1O (stereo not given in full),1930 nM (active),–,–
CN1C(=O)[C@]23CC4C(C)(C)[C@@]5(C[C@@]41CN2CC[C@@]3(C)O)C(=O)Nc1c5ccc2c1OC=CC(C)(C)O2 (stereo not given in full),–,–,1.88
